Activity calls are given as the source filed them. Rule for the calls: active = hit-call score of the fitted dose curve at least 0.9, where 1 is the maximum; inactive = score below 0.9.
Read-out: Potassium channel subfamily K member 1 (KCNK1), KCNK1 (gene 3775)
Experiment: LTEA_HepaRG_KCNK1: Life Technologies and Expression Analysis (LTEA) Assay for Potassium channel subfamily K member 1 (KCNK1) using HepaRG (AID 2283511)
Settings: mRNA level, 48 h; actives raise or lower the signal
In short: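 Differentiated HepaRG cells, 48 h exposure in serum-free induction medium with 0.5% DMSO; 8 concentrations, half-log from 100 uM, duplicate. KCNK1 mRNA by qRT-PCR, normalized to ACTB, GAPDH, POLR2A; bidirectional fit vs DMSO.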

Structure (SMILES)	outcome	AC50
NC=O	inactive	–
O=C1c2c(O)cccc2Cc2cccc(O)c21	inactive	–
O=C(O)c1cccnc1	inactive	–
CC(=O)[C@@]1(O)CC[C@H]2[C@@H]3CCC4=CC(=O)CC[C@]4(C)[C@H]3CC[C@@]21C	inactive	–
CCc1nc(N)nc(N)c1-c1ccc(Cl)cc1	inactive	–
O=Cc1ccccc1C=O	inactive	–
O=C1CCCCC1	inactive	–
CCN(CC)CCOc1ccc(C(=C(Cl)c2ccccc2)c2ccccc2)cc1	inactive	–
CN(C)C(=O)NC1(c2ccccc2)CCN(CCC[C@]2(c3ccc(Cl)c(Cl)c3)CCCN(C(=O)c3ccccc3)C2)CC1	–	16.1 µM (active)
N[C@@H](Cc1c[nH]c2ccccc12)C(=O)O	inactive	–
CCCCCCC(CCCCCCCCCCC(=O)OCC(COC(C)=O)OC(C)=O)OC(C)=O (configuration not stated)	inactive	–
O=C(O)CC(O)(CC(=O)O)C(=O)O	inactive	–
Cc1ccc(C(C)(C)C)c(O)c1	inactive	–
CCc1cc(C2=C(C(=O)O)N(c3ccccc3C(F)(F)F)S(=O)(=O)c3ccccc32)cc2c1OCO2	–	73.3 µM (active)
CCOCCOCCO	inactive	–
CC(N)=O	inactive	–
C=CCCCCCCCCCCCC	inactive	–
CSc1ccc(Oc2ccc(S(N)(=O)=O)cc2CN(C)C)cc1C	inactive	–
CC(C)c1cccc(C(C)C)c1NC(=O)NS(=O)(=O)c1cc(C(C)(C)O)co1	inactive	–
CCCCOC(=O)CCCCC(=O)OCCCC	inactive	–
CC(C)(O)c1ccc(CNC(=O)c2cccnc2Oc2ccc(F)cc2)cc1	inactive	–
Cc1c(C)c2c(c(C)c1O)CCC(C)(COc1ccc(CC3SC(=O)NC3=O)cc1)O2 (configuration not stated)	inactive	–

Source: PubChem BioAssay (EPA / NIEHS)
